Values without a mark were called inactive.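 Rule for the calls: active = MAPPIT score above the 99th percentile of random reference set scores in the same batch; inactive = at or below it.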

Test in all cases: MAPPIT interaction score (arbitrary units); higher = stronger binary interaction signal, active = hit call of the paper
One assay addresses SmydA-8. Particulars: MAPPIT configuration: N-N; pair source set: screen_2.
The target of another assay is Smn. The conditions noted are these: MAPPIT configuration: N-C; pair source set: Lit-BM-16.
The next assay concerns the target Sms. The conditions noted are these: MAPPIT configuration: N-N; pair source set: Finley_Y2H.
The target in the next assay is Sxl. Particulars: MAPPIT configuration: N-N; pair source set: Lit-BM-16.
In a further assay the target is Sod3.
A further assay has as its target Su(var)2-10. Particulars: MAPPIT configuration: N-N; pair source set: DPIM.
The target in another assay is Snap29. The conditions noted are these: MAPPIT configuration: N-C; pair source set: Lit-BM-16.
The next assay has as its target Swt1. Particulars: MAPPIT configuration: N-N; pair source set: Finley_Y2H.
In the next assay the target is Snapin. The conditions noted are these: MAPPIT configuration: N-N; pair source set: Lit-BM-16.
The target of the next assay is Ssrp. The conditions noted are these: MAPPIT configuration: N-C; pair source set: Lit-BM-16.
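Note: HEK293T cells with Epo stimulation, STAT-responsive firefly luciferase reporter, fold induction versus unstimulated cells divided by the larger fold induction of two negative controls lacking either bait or prey.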

B1: Hsp67Bc (protein)
chain: MPDIPFVLNLDSPDSMYYGHDMFPNRMYRRLHSRQHHDLDLHTLGLIARMGAHAHHLVANKRNGELAALSRGGASNKQGNFEVHLDVGLFQPGELTVKLVNECIVVEGKHEEREDDHGHVSRHFVRRYPLPKEFDSDAIVSTLSEDGVLNITVPPLVSKEELKERIIPIKHVGPSDLFQNGNGHKEAGPAASASEPEAK
On to B1, for which the MAPPIT interaction score in the assay with SmydA-8 was -0.475.

B2: Gem2 (protein)
chain: MQHEPEDQTFQLQALEICEPDSSFDPQKPPESGEEYLMHMFYERKRCPAVVTKRSSKIRNNTGNTTLEMLDNPELPPFKCLLPTPEWRDEQVKSFQAARSQVLVLRKELANNNYDQSGEPPLTSDQEKWKEFCRNQQPLLSTLLHLTQNDLELLLEMLSKWLQDPNTTVDLLHDVWLARWLYATLVCLHLPLEPHVFSTLRYIARTCIHLRNQLKEDEVQRAAPYNLLLTLTVQVFAQNDFKDYI
Take B2: the MAPPIT interaction score with Smn is 2.73.

B3: l(2)34Fc (protein)
chain: MFRLLVLAACLAISVHAYSDGAPKAACRDLTPQHGAKLQVTKPPYSISGPSHVRSDQKLTLTLGGDEFLGFMIQARDGQNRVVGQFQVVDSVHSQTLDCSGKDDTITHLSAQKGKPLTGITFDWIPPAGYKGNVKFMATVVQTGFVYWVGRVTKDIDVE
As for B3, the MAPPIT interaction score in the assay with Sms is 0.335.

B4: Unr (protein)
chain: MNTQSKVYRTGEEIYDNLPCDSYFNMNAIRNLGIPTTFPTIGTFTLDSTTLGLQPQGQGPSPQQQQHQQQQQQQQQQHQQNMHHHQHQQQHMQQQQQQQQHQQQHQQQQHQQQQQHQQQQQQQQQHPTIGMFDANEVNDVIQNPPQIGVFQSNSVLTNGAGSGSSIFGSQSSNSSAAAADPSQTTRETGIIEKLLHSYGFIQCCERQARLFFHFSQFSGNIDHLKIGDPVEFEMTYDRRTGKPIASQVSKIAPEVVLSEERVTGTVTTELRTDSANNVLNSSETTGRISYENRGECFFLPYTKDDVEGNVNLRAGDKVSFQIATNQRGNLGACHIRLENPAQPVKYRGVVCSMKESFGFIERADVVKEIFFHFSEAEGNVELRPGDDVEFTIQTRSSASVPPQGREFACNITRLAPGSVIFEDVDSTVYKGQVLKSLDRNNPVRQNNDPLPGRIRYRALDYSEVEVPFGDKDQKGDFTLRHGDWVQFLLATDRRDQLQRATSIALLDETFKVSGEKREQGTIASLKEGFGFLRCVERQARLFFHFTEVLDTSREIDINDEVEFTVIQEPGLAYNNSRLQAIRIKHLPPNSVQFETLVASNIEGCVTREAPKSPIKSQDRVEGGVITYEHADVKKTIMYFLKDCEKPPRIGERVRFDIYMVKRNKECIAVNVQQVSLHQQQQQQQQQLHLNQSNAGANINQNDQLGGLSNGISSSSSNASLQNGYVMHGSPGGSTSSVGSNNPVHLDEFKMENNNHAGSDAGQVYRGFIAVMKENFGFIETLSHDEEVFFHFSNYMGNPNWLELGQEVEYTLARNGNTSVSGNCLPAENVRMLPKNSIPQPAVLETTHNGVVARPLRCINPDQQEYAGLIEILDELRTTVISQHEFGITSLVNKRDLLQKGDLVSFRIDESGRAACVNAVRQKKRATVDSIKGQFGFLNFEVEDGKKLFFHMSEVQGNTVALHPGDTVEFSVVTNQRNGKSSACNVLKINDRPDRLISRLKLNGDDTVPRLILIRAPKGPQGKGFSVLARHPRIPGNLVE
B4: the MAPPIT interaction score with Sxl was 1.51.

B5: Drs (protein)
chain: MMQIKYLFALFAVLMLVVLGANEADADCLSGRYKGPCAVWDNETCRRVCKEEGRSSGHCSPSLKCWCEGC
As to B5, the MAPPIT interaction score with Sod3 (MAPPIT configuration: N-C, pair source set: screen_4) was 1.45.

B6: Calr (protein)
chain: MMWCKTVIVLLATVGFISAEVYLKENFDNENWEDTWIYSKHPGKEFGKFVLTPGTFYNDAEADKGIQTSQDARFYAASRKFDGFSNEDKPLVVQFSVKHEQNIDCGGGYVKLFDCSLDQTDMHGESPYEIMFGPDICGPGTKKVHVIFSYKGKNHLISKDIRCKDDVYTHFYTLIVRPDNTYEVLIDNEKVESGNLEDDWDFLAPKKIKDPTATKPEDWDDRATIPDPDDKKPEDWDKPEHIPDPDATKPEDWDDEMDGEWEPPMIDNPEFKGEWQPKQLDNPNYKGAWEHPEIANPEYVPDDKLYLRKEICTLGFDLWQVKSGTIFDNVLITDDVELAAKAAAEVKNTQAGEKKMKEAQDEVQRKKDEEEAKKASDKDDEDEDDDDEEKDDESKQDKDQSEHDEL
As for B6, in the assay with Su(var)2-10, the MAPPIT interaction score was 1.1.

B7: Syx4 (protein)
chain: MGKDRLPELLQRSLSTNSSNSSSNGSLLLNVYSGTTEFIIGNTGGNNNSYSVVSQNSHSCSNNNSSTEPKDRSSSKMTQYGSNVDDILNPYTEIRQQLAQIAANLETMNRMAQTVNLRTFNENEMDELHNKNLRLGNQLMTRFNDFKANLPAENDYSLEARMKRTLFYGLHQTFINLWHKNELFLQNYETKVKKNLRLHTKIINSEASEQEIELLIENKTTKLFVDNFLQETEKERQTLREMMDRFNELRRLEKSIEEVHALFMRIQTLVMEQSEVIQRVEFHAQQATLHVDKGADELDQAEQHQKKARKKKIMLIVILAAVLLVLLLVGIYL
Consider B7, for which the MAPPIT interaction score with Snap29 is 3.12.

B8: Zpr1 (protein)
chain: MSTVSDPNSSNPPESAGNIRPEPIFREINAEQTDEIVEVESACMNCFETGVTRLLPTKIPFFREVVLMSFKCDHCGHINNEMQSASEIQKSGIRIELRVQSVADLNRRVVRSDNSSISIPEIELEIPVQSQKGEVTTVEGIIERTIAGLSQDQEKRRIDHPETAASIEKYIERLHRLKEVTTPFQVLLEDISGNSFIENPLAPAADPQLKTSYFTRSQQQNEQLGLYEQNHEEQHLLKPIAEDSWPIENLHGEVLQFPTNCPSCQAPCETNMKLTNIPHFKEVVIMATVCGACGHKTNEVKSGGGVEAQGVRFRVQIASREDLTRDVLKSETCSMSIPELDLEVGPHALCGRFTTVEGLLVAMRDQLDGTLFHDSADDATKQQMQRFLDTFEDVMNLKRVITLVLEDPAGNTYVQSLSDDDSEPDDKLTVERYDRSYEDNEDLGLNDMKTEGYEEKA
B8: in the assay with Swt1, the MAPPIT interaction score was -0.39.

B9: Dysb (protein)
chain: MFGNLKKKLSSAIQEGLVISENLQQQYRQRVSSGNSGSSQASGITTPISPLGLNESLSSSRSSSLSLSAPFQLTDGVPSHLNVAAGCSLLAKYEDDWQQIHGANEKNAEKAAQIANQISGIQDQASHQHRIMSELNSSLAGIPTLIAQLQNSSQVLNSLEEMGKQLEIELEKLEDLREECELQEFILEQQFQLSRHKQKKLNELEQYRQQIAQKHQSKIKDQEQTLLKLQRERQAVFDDAFREDMEEYKQRGQLTKIQTTSNKLALEEVVLEANEVETKDALEQFLNG
On to B9, for which, in the assay with Snapin, the MAPPIT interaction score is 3.8 (active).

B10: noc (protein)
chain: MVVLEGGGGVVTIGNNQYLQPDYLAPLPTTMDAKKSPLALLAQTCSQIGADSSAVKPLLAMDKNKTKPGACSSSSNSSSSSGSAEISAAKSPSGQAKSPKSSTPISSTATSASLSNTSTGEIKLAFKPYETNVLSHQNQNSFKSSSSLDAEPTRPSSKNSSSAQERVPSRSKSNATPTDGGKAEISAHDSSSSRKTVSPSGSSQRGASPIVRSGMEVLNNANGTAQHPKEMSSMAAAAAAAAAAYKAAGPYGLNPLSALCCPPGMEQHANPAFRPPFAGGFSHHHAAMLAVAANGGYPGGAPGGGPAGQPNPYISYQRIKTPAGGEAIVPVCKDPYCQGCPYSAHTQQMLMGAPCPAGCTQCEHQKYGLAMASAAGLPPAHPYSQAAAAAAANAAAARSAPYVCSWVVGDAYCGKRFQTSDELFSHLRTHTGNLSDPAAAAAALAQSQAQSLLGTLFPPSALRAGYPTPPLSPMSAAAAAARYHPYAKPPPGALAGGPSPFGAAGAFNPAAAAAAAALGPYYSPYAMYGQRMGAAHQ
As for B10, the MAPPIT interaction score with Sod3 (MAPPIT configuration: N-N, pair source set: Lit-BS-16) was 0.758.

B11: shv (protein)
chain: MQLIKCLVIIQLSLLLVEESFAGRDFYKILNVKKNANTNEVKKAYRRLAKELHPDKNKDDPDASTKFQDLGAAYEVLSNPDKRKTYDRCGEECLKKEGMMDHGGDPFSSFFGDFGFHFGGDGQQQDAPRGADIVMDLYVSLEELYSGNFVEIVRNKPVTKPASGTRKCNCRQEMVTRNLGPGRFQMIQQTVCDECPNVKLVNEERTLEIEVEQGMVDGQETRFVAEGEPHIDGEPGDLIVRVQQMPHPRFLRKNDDLYTNVTISLQDALVGFSMEIKHLDGHLVPVTREKVTWPGARIRKKGEGMPNFENNNLTGNLYITFDVEFPKKDLTEEDKEALKKILDQSSINRIYNGL
As for B11, in the assay with Sod3 (MAPPIT configuration: N-N, pair source set: Curagen_high_conf), the MAPPIT interaction score was 0.367.

B12: dre4 (protein)
chain: MSSFVLDKEAFVRRVKRLYTEWRAPSIGHDDALRNLDCIMSIVGVEEDVMYSKSMALQLWLLGYELTDTISVFCSDAVYFLTSKKKIEFLKQTQNITEEGFPEINLLVRDRTDKDQGNFEKLIKALQNSKKGKRLGVFAKDAYPGEFSEAWKKSLTASKFEHVDISTIIAYLMCPKDESEINNIRKASLVSMDIFNKYLKDEIMDIIDSDRKVKHNKLSDGCEAAIGEKKYTSGLDPRLLDMAYPPIIQSGGAYSLKFSAVADKNPLHFGVIVCSLGARYKSYCSNISRTFLVNPTEAMQENYTFLVSVQEEILKLLVPGTKLCDVYEKTLDFVKKEKPSMVDNLPKSFGFAMGLEFRENSIVIGPKCQALLKKNMVFNLHVGISNLTNPEATDKEGKNYALFIGDTVLVGEQSPASVMTPSKKKIKNVGIFIKDDSDEEDVDDKKTAKEDQGTEILGRSKRNAVLESKLRNEINTEEKRKEHQRELAQQLNERAKDRLARQGNSKEVEKVRKNTVSYKSISQMPREPEVKELKLYVDKKYETVIMPVFGIQVPFHISTIKNISQSVEGEYTYLRINFFHPGATMGRNEGGLYPQPEATFVKEVTYRSSNVKEHGEVGAPSANLNNAFRLIKEVQKRFKTREAEEREKEDLVKQDTLILSQNKGNPKLKDLYIRPNIVTKRMTGSLEAHSNGFRYISVRGDKVDILYNNIKSAFFQPCDGEMIILLHFHLKYAIMFGKKKHVDVQFYTEVGEITTDLGKHQHMHDRDDLAAEQAERELRHKLKTAFKSFCEKVETMTKSVVEFDTPFRELGFPGAPFRSTVTLQPTSGSLVNLTEWPPFVITLDDVELVHFERVQFHLRNFDMIFVFKEYNKKVAMVNAIPMNMLDHVKEWLNSCDIRYSEGVQSLNWQKIMKTITDDPEGFFEQGGWTFLDPESGSEGENETAESEEDEAYNPTDAESDEESDEDSEYSEASEDSEESDEDLGSDEESGKDWSDLEREAAEEDRNHDYAADDKPRNGKFDSKKHGKSSKHSPSKSSKDKYNSRDKHHSSSSSGNKSSSKDKDRKRSRDDSRDNGHKSKKSRH
With B12, in the assay with Ssrp, the MAPPIT interaction score was 0.759.

(Values after the supplement of paper PMC10105736.)
